Compound activity deposited in PubChem by National Center for Advancing Translational Sciences (NCATS).
Most compounds without a hit are left out; they make up all but 2.5% or so of the library.
ClpP mod: qHTS Assay for Activators of ClpP | ATP-dependent Clp protease proteolytic subunit (Bacillus subtilis (strain 168)), P80244 | purified B. subtilis ClpP, FRET peptide cleavage, 20 min | Potency, µM (series often up to 57.5 µM), for the others: at the highest dose activity change, negative = active | hit rate 1.9% among 340,000; active means well fitted falling curve with a large enough effect; inconclusive means small, poorly fitted or top-dose-only effect; inactive means no such curve, though single readings can be large or run the other way; further: potency means the concentration at half of the fitted maximal effect; the source files actives as falling curves though it sought activators and does not explain the sign; nearly all actives have a fitted effect of over 65% in size
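Purified B. subtilis ClpP, 10 microg/mL final in Tris/HCl pH8 with KCl, BSA, glycerol and Tween-20, cleaved an Abz/nitrotyrosine-quenched decapeptide. Fluorescence (ex 320, em 430) was read at 0 and 20 min at room temperature. Delta was normalized to 5.8 microM ADEP and DMSO/no-enzyme controls.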
Anesthetic bind: qHTS Assay for Identification of Novel General Anesthetics | apoferritin/1-aminoanthracene competitive binding, fluorescence | Potency, µM (doses to about 77.5 µM), inactives show at the highest dose activity change, negative = displacement, hits mostly inhibitors | hit rate 0.074% among 350,000 | AID 485281, 2010; further: potency means the concentration at half of the fitted maximal effect; on the % scale 0 is the no-effect control and ±100 the full control effect; nearly all actives have a fitted effect of over 20% in size
Target sequence (P02791 2-175 limits assumed): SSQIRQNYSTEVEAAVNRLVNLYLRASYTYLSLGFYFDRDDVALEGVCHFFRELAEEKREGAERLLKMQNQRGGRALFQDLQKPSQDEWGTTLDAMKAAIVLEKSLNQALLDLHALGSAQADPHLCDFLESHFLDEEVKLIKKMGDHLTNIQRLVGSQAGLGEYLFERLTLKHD
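Steps: apoferritin (10 uM) was premixed with half-saturated 1-AMA in PBS, compounds were pin-transferred, plates stood 10 min at room temperature, fluorescence was read at 380/535 nm, and curves were fitted with a Hill equation.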
TrxR1 inh: qHTS Assay for Inhibitors of Mammalian Selenoprotein Thioredoxin Reductase 1 (TrxR1): qHTS. Thioredoxin reductase 1, cytoplasmic (Rattus norvegicus), O89049. hit rate 1% among 390,000. recombinant rTrxR1, NADPH fluorescence consumption, selenite substrate. Potency, µM (doses to about 114 µM), without a hit: at the top dose activity change, negative = inhibition, actives largely listed as inhibitors; further: potency means the concentration at half of the fitted maximal effect; on the % scale 0 is the no-effect control and ±100 the full control effect; nearly all actives have a fitted effect of over 65% in size
Target sequence (O89049 whole entry, looked up): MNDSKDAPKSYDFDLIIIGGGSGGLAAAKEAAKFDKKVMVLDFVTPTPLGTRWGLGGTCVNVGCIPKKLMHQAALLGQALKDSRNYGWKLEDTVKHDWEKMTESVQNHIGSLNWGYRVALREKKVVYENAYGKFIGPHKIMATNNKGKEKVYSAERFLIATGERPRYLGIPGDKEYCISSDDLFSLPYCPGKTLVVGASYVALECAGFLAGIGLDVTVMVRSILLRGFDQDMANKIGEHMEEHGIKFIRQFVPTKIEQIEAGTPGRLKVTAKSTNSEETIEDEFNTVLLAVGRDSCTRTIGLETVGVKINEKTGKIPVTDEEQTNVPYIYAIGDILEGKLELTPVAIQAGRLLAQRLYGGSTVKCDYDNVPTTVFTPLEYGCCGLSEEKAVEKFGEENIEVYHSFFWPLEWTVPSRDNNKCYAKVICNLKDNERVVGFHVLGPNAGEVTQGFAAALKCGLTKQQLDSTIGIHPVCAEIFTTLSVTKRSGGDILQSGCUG
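Rat TrxR1 (90 nM in the dispensed reagent) was pre-reduced with 400 uM NADPH for 5 min at room temperature, then incubated with compound for 15 min. After 400 uM selenite was added, NADPH fluorescence (Ex 340/Em 450 nm) was followed for 8 min.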
TrxR1 substrate: qHTS Assay for Substrates of Mammalian Selenoprotein Thioredoxin Reductase 1 (TrxR1): qHTS. purified TrxR1 substrate turnover, NADPH consumption readout. Potency, µM (highest dose often 114 µM), without a hit: at the highest dose activity change, negative = substrate turnover. hit rate 0.01% among 390,000. AID 588456, 2011; further: potency means the concentration at half of the fitted maximal effect; on the % scale 0 is the no-effect control and ±100 the full control effect; nearly all actives have a fitted effect of over 50% in size
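Rat TrxR1, dispensed at 90 nM, was prereduced with 400 uM NADPH (final) for 5 min at ~22 deg C, then incubated with compound 15 min before 400 uM selenite. A first-read NADPH fluorescence drop versus no-compound background flagged substrates.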
miR-21 act: qHTS Assay for Modulators of miRNAs and/orActivators of miR-21; 340,000 tested, under 10 active; HeLa miR-21 FLuc reporter, luciferase, 48 h; Potency, µM (titrated, usually from 38.3 µM), without a hit: at the highest dose activity change, positive = activation, hits mostly activators;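 further: % of control where 0% means no effect; miR-21 action dims this reporter so a rising signal means less miR-21 action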
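HeLa miR-21-FLuc reporter line, endogenous miR-21; 2000 cells/well in DMEM/10% FBS; compound titration up to ~40uM final, 48 h, 37 degree Celsius; luciferase detection reagent, 15 min lysis, CCD luminescence.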
Starred values were filed as active, the others as inactive; [ ] = dose if it differs, or a comment. Unless noted, the call rests on the fitted dose curve; in most records, active means well fitted curve in the direction sought with a large enough effect; inconclusive means small, poorly fitted or top-dose-only effect, or another doubt; inactive means no such curve, though single readings can be large; an effect the other way counts as inactive or inconclusive.

`COc1cccc(/C=N/n2c(N)c(S(=O)(=O)c3cccs3)c3nc4ccccc4nc32)c1OC` gave ClpP mod 2.8µM*, Anesthetic bind -2%, TrxR1 inh 63%[57.1 µM], TrxR1 substrate 43%[57.1 µM] and miR-21 act 2%.
Cc1cccn2c(=O)c(C(=O)NCc3cccc(F)c3)cnc12 was read as ClpP mod 5%, Anesthetic bind -4%, TrxR1 inh -16%[57.1 µM], TrxR1 substrate 69%[57.1 µM] and miR-21 act -27%.
Screening Cc1ccc(S(=O)(=O)NN=C2C3CC4CC(C3)CC2C4)cc1[N+](=O)[O-] returned ClpP mod inconclusive, Anesthetic bind -2%, TrxR1 inh 15%, TrxR1 substrate 5% and miR-21 act -3%.
`N#CC(C#N)=C1C=CC=CN1/C(=C\c1ccco1)C(=O)c1ccccc1` gave ClpP mod 4%, Anesthetic bind -21%, TrxR1 inh 1.6µM*, TrxR1 substrate -15% and miR-21 act inconclusive.
`O=C(NC1CC(=O)N(c2ccc(F)cc2)C1)c1cc2ccccc2o1` (stereo not drawn) gave ClpP mod 0%, Anesthetic bind 6%, TrxR1 inh -4%[57.1 µM], TrxR1 substrate 0%[57.1 µM] and miR-21 act -2%.
For CCc1[nH]nc2c1C(Cc1ccccc1)C(C#N)=C(N)O2 (stereo not drawn) the results were ClpP mod -9%, Anesthetic bind -1%, TrxR1 inh inconclusive, TrxR1 substrate -2% and miR-21 act -3%.
Cc1ccc(-c2ccc(=O)n(CC(=O)NCc3ccco3)n2)cc1 was read as ClpP mod -13%, Anesthetic bind 8.9µM*, TrxR1 inh 6%, TrxR1 substrate 7% and miR-21 act -1%.
Screening CC1CCN(S(=O)(=O)c2ccc3c(ccn3CC(=O)NCc3ccccc3F)c2)CC1 returned ClpP mod -6%, Anesthetic bind 5%, TrxR1 inh 47%, TrxR1 substrate 1% and miR-21 act 2%.
For CCn1c(SCC(=O)N/N=C/C=C/c2ccco2)nnc1-c1ccc(OC)cc1 the results were ClpP mod 0%, Anesthetic bind -14%, TrxR1 inh 11%, TrxR1 substrate 1% and miR-21 act -12%.
Screening CCOc1ccc(C(=O)Nc2ccc(N3CCN(C)CC3)cc2)cc1Br returned ClpP mod 18µM*, Anesthetic bind -20%, TrxR1 inh 18%[57.1 µM], TrxR1 substrate 7%[57.1 µM] and miR-21 act -26%.
O=C1S/C(=C\c2ccc(O)c([N+](=O)[O-])c2)C(=O)N1c1ccccc1Cl was read as ClpP mod 0%, Anesthetic bind 13µM*, TrxR1 inh -1%, TrxR1 substrate -12% and miR-21 act 12%.
`Cc1cccc(C)c1NC(=O)c1nc(S(=O)(=O)Cc2ccccc2)ncc1Cl` gave Anesthetic bind -5%, TrxR1 inh 16µM*, TrxR1 substrate 2% and miR-21 act inconclusive.
N#C/C(=C/c1ccco1)C(N)=S was read as Anesthetic bind -6%, TrxR1 inh -4%, TrxR1 substrate -5% and miR-21 act 1%.
CCOC(=O)/C=C(/C)N1N=C(c2ccc(OC)cc2)CC1c1cccc([N+](=O)[O-])c1 (stereo not drawn) was read as ClpP mod -2%, Anesthetic bind -11%, TrxR1 inh 50µM*, TrxR1 substrate -11% and miR-21 act -44%.
CCOc1ccc(-c2nnc(SCC(=O)NCc3ccc(Cl)cc3)o2)cc1 was read as ClpP mod -10%, Anesthetic bind 4%, TrxR1 inh 50µM*, TrxR1 substrate -2% and miR-21 act -18%.
Oc1ccc(N2CCN(C(c3ccc(Cl)cc3)c3nnnn3Cc3ccc(F)cc3)CC2)cc1 (stereo not drawn) was read as ClpP mod -2%, TrxR1 inh 6% and TrxR1 substrate 0%.
For N#CC1(C#N)OC12CCS(=O)(=O)c1ccccc12 (stereo not drawn) the results were ClpP mod inconclusive, TrxR1 inh 50µM* and TrxR1 substrate 1%.
Cc1ccc(S(=O)(=O)NCC(=O)OCC(=O)Nc2cccc(S(=O)(=O)NC3=NCCCCC3)c2)cc1 was read as ClpP mod 25µM*, Anesthetic bind -15%, TrxR1 inh -5%, TrxR1 substrate -6% and miR-21 act 0%.
O=C(CCCCn1c(=O)c2ccccc2n(CC(=O)Nc2cccc(F)c2)c1=O)NCc1ccccc1Cl was read as ClpP mod -1%, Anesthetic bind -6%, TrxR1 inh 12%, TrxR1 substrate 1% and miR-21 act 0%.
`C=C(C)c1cccc(C(C)(C)NC(=O)N2CCN(C)CC2)c1` gave ClpP mod -1%, Anesthetic bind 5%, TrxR1 inh -14%, TrxR1 substrate -9% and miR-21 act -4%.
For CN(C)c1ccc(/C=C/c2cc3ccccc3c[n+]2C)cc1 the results were ClpP mod -2%, TrxR1 inh -25% and TrxR1 substrate -15%.
`COc1ccc(-c2nc(C#N)c(NCc3ccc(C)cc3)o2)cc1OC` gave ClpP mod 32µM*, Anesthetic bind 4%, TrxR1 inh 44%, TrxR1 substrate 50% and miR-21 act -61%.
Cc1ccc2nc(N(CCCN(C)C)C(=O)c3ccc(S(=O)(=O)N(C)C)cc3)sc2c1 was read as ClpP mod 0%, Anesthetic bind -8%, TrxR1 inh 4%, TrxR1 substrate 3% and miR-21 act -2%.
For CCCS(=O)(=O)c1ncc(Cl)c(C(=O)N2CCN(c3ccc(OC)cc3)CC2)n1 the results were ClpP mod 0%, Anesthetic bind -20%, TrxR1 inh 8.9µM*, TrxR1 substrate 5%[57.1 µM] and miR-21 act inconclusive.
